We go through ten molecules from PubChem BioAssay (NCATS).

A short description of assay [1]: qHTS Assay for Identifying Gametocytocidal Compounds (AID 743244; active means well fitted curve in the direction sought with a large enough effect; an effect the other way counts as inactive or inconclusive;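 further: on the % scale 0 is the no-effect control and ±100 the full control effect; actives lower the fluorescent signal which means gametocytes are killed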). The note with it: P. falciparum 3D7 stage III-V gametocytes, alamarBlue, 72 h; max response: stronger effect = lower value. The procedure, abridged:
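3D7 gametocytes, stages III–V, 20,000/well; cpd 72 h, 37 °C/5% CO2; + alamarBlue 24 h; fluor. Ex 525/Em 598.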
(In general: qHTS replaces the single test concentration by a dilution series.)

Assay [2] is described as follows: qHTS profiling for inhibitors of Plasmodium falciparum (3D7) proliferation (AID 743322).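 Further: infected erythrocytes exposed to compound for 72 h before lysis; 100% = DMSO vehicle wells and 0% = 0.29 µM artemisinin.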 To be noted: P. falciparum 3D7 proliferation; at 28.7 µM (top of the series). The procedure, abridged:
(§1)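 Erythrocytes infected with P. falciparum (0.3% parasitemia, 2.5% hematocrit) incubated with compounds 72 h at 37 C, 5% CO2. Lysis with saponin/Triton buffer containing SYBR Green I, overnight at room temperature in the dark; DNA fluorescence (485/535 nm) normalised to 0.29 uM artemisinin and DMSO.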

Assay [3] is described as follows: qHTS profiling for inhibitors of Plasmodium falciparum (DD2) proliferation (AID 743323). The note with it: lower = more inhibition; at 28.7 µM (top of the series). The procedure, abridged:
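SYBR Green fluorescence (ex 485, em 535 nm) of lysed cultures gives parasite DNA content; wells normalized to artemisinin (0.29 uM) and DMSO controls. Infected red cells: 0.3% parasitemia, 2.5% hematocrit, 72 h, 37 C.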

Assay [4] can be described thus: qHTS profiling for inhibitors of Plasmodium falciparum (HB3) proliferation (AID 743324; active means well fitted curve in the direction sought with a large enough effect; an effect the other way counts as inactive or inconclusive;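 further: 100% = DMSO vehicle wells and 0% = artemisinin-treated control wells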). To be noted: Plasmodium falciparum HB3 blood-stage proliferation; at 28.7 µM (top of the series). The procedure, abridged: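 P. falciparum HB3 grown in erythrocytes (0.3% parasitemia, 2.5% hematocrit final) with compound for 72 h at 37 C, 5% CO2. Parasite DNA detected by SYBR Green after saponin/triton lysis overnight; normalized to 0.29 uM artemisinin and DMSO.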

The nature of assay [5]: qHTS profiling of the MIPE4 collection as inhibitors of Plasmodium falciparum (3D7) proliferation (AID 743344).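 Further: scaled between DMSO vehicle wells and 0.29 µM artemisinin as full inhibition.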 To be noted: P. falciparum 3D7 in erythrocytes, SYBR Green DNA fluorescence, 72 h; at 28.5 µM (top of the series) unless noted. The procedure, abridged: as §1
Assay [6] can be described thus: qHTS profiling of the MIPE4 collection as inhibitors of Plasmodium falciparum (DD2) proliferation (AID 743345). To be noted: P. falciparum Dd2 in erythrocytes, SYBR Green DNA, 72 h; at 28.5 µM (top of the series) unless noted. The procedure, abridged:
as §1

The nature of assay [7]: qHTS profiling of the MIPE4 collection as inhibitors of Plasmodium falciparum (DD2) proliferation (Rep 2) (AID 743346). To be noted: P. falciparum Dd2 in erythrocytes, SYBR Green DNA, 72 h; at 28.5 µM (top of the series) unless noted. The procedure, abridged:
as §1

The nature of assay [8]: qHTS profiling of the MIPE4 collection as inhibitors of Plasmodium falciparum (HB3) proliferation (AID 743347).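 Further: plate controls were DMSO vehicle wells for no effect and artemisinin wells for full effect.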 The note with it: P. falciparum HB3 in erythrocytes, SYBR Green DNA, 72 h; at 28.5 µM (top of the series) unless noted. The procedure, abridged:
as §1

Assay [9] in a line: High-throughput drug toxicity screening in the BPDCN cell line Gen2.2 (AID 1224824).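 Further: cells exposed to compounds for 48 h before reading.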 To be noted: Gen2.2 BPDCN cells; at 45.8 µM (top of the series) unless noted. The procedure, abridged:
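Gen2.2, 500 cells/well, phenol red-free RPMI/10% FBS/Pen-Strep; 48 h cpd, 37 °C/5% CO2; CTG lum, 15 min RT. Norm: DMSO = 100%, bortezomib 9.2 uM final = 0%.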

Assay [10] in a line: High-throughput drug toxicity screening in the BPDCN cell line Cal-1 (AID 1224825). To be noted: Cal-1 BPDCN cell viability, qHTS; at 45.8 µM (top of the series) unless noted. The procedure, abridged:
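Exponentially growing Cal-1 cells, 500 per well in phenol red-free RPMI with 10% FBS, were exposed to compounds for 48 h at 37 °C, 5% CO2. Viability was read by CellTiter-Glo luminescence and normalised to DMSO (100%) and 9.2 uM bortezomib (0%).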

Assay [11] in a line: qHTS assay for measurement of the activity of small molecule inhibitors on Zika virus induced Caspase-3 activity in human iPSC derived neural progenitor cells (hNPCs) (AID 1224857; active means well fitted curve in the direction sought with a large enough effect; an effect the other way counts as inactive or inconclusive; further: % of control where 0% means no effect; nearly all actives have a fitted effect of over 65% in size). A digest of the protocol: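 Cells were plated at 350 per well and grown 16 to 20 hours. Compound pretreatment lasted one hour, after which ZIKV (2 FFU/cell) was added for 6 hours. Percent inhibition was normalized between uninfected and infected controls.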

The nature of assay [12]: qHTS assay for measurement of the activity of small molecule inhibitors on Zika virus induced Caspase-3 activity in human astrocytoma cells (AID 1224859; active means well fitted curve in the direction sought with a large enough effect; an effect the other way counts as inactive or inconclusive;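 further: plate controls were ZIKV-infected untreated cells for no effect and uninfected cells for full effect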). The procedure, abridged:
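Percent inhibition of virus-induced caspase-3/7 signal is calculated against uninfected and ZIKV-infected control cells. Cells are SNB-19, infected at 2 FFU/cell for 6 h after 1 h compound exposure.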

Assay [13] is described as follows: qHTS Screen of the MIPE 4.0 Collection Against Ewings Sarcoma (EW8) (AID 1259255; active means well fitted curve in the direction sought with a large enough effect; an effect the other way counts as inactive or inconclusive; further: nearly all actives have a fitted effect of over 35% in size; further: potency means the concentration at half of the fitted maximal effect;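 on viability: 100% = DMSO-treated cells and 0% = medium-only wells without cells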). A digest of the protocol: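 Measured: ATP luminescence (CellTiter-Glo) 10 min after reagent addition, following 48 h drug treatment. Relative luciferase units converted to percent activity, with no-cell wells as full and DMSO wells as zero inhibition.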

Inconclusive results are not listed. Calls of active or inactive are those of the source. Unless noted, how the calls were made is not given here.

For the molecule `O=C(O)c1ccc(-c2cc3cccnc3c(-c3ccc4nonc4c3)n2)cc1`, in [1], the max response was 33.8% (inactive). The remaining parasite growth % (stronger effect = lower value) in [2] turned out to be 98.1%. Further, the activity, percent of control in assay [3] was 92.9%. In addition, the remaining proliferation (% of control), lower = more inhibition in assay [4] was 93.9%. In addition, the parasite growth, % of DMSO control in assay [5] came to 15.8%. This molecule also yielded a parasite growth remaining, % of DMSO control (lower = more inhibition) in assay [6] of 53.9%. The parasite growth, % of control (lower = inhibition) in assay [7] came to 37.1%. In addition, in assay [8], the growth, % of control is 3.01%. In addition, the cell viability, % of control (lower = more cytotoxic) in assay [9] turned out to be 30.2%. The viability (% of control) in [10] was determined as 18.7%. The Potency entry in [11] and in assay [12] was “inactive” each time.

On to `CC(C)C(=O)Nc1ncc(-c2cc(C(F)F)nn2-c2c(Cl)cccc2Cl)s1`, for which the remaining parasite growth % (stronger effect = lower value) in [2] is 0.0648%. Further, the activity, percent of control in [3] was -0.314%. Besides, the remaining proliferation (% of control), lower = more inhibition in [4] is -0.0078%. The molecule further registered a parasite growth, % of control (lower = inhibition) in assay [7] of 18.7%. The same molecule returned a growth, % of control in [8] of 11.3%. Also, the cell viability, % of control (lower = more cytotoxic) in assay [9] was determined as 113%. Moreover, the viability (% of control) in assay [10] turned out to be 6.45%. Besides, the Potency entry in [11] and in assay [12] was “inactive” in each case.

As to `NC1=N[C@@]2(c3cc(NC(=O)c4ccc(F)cn4)ccc3F)COC[C@@H]2CS1`, in assay [5], the parasite growth, % of DMSO control was 23.2%. This molecule yielded a parasite growth remaining, % of DMSO control (lower = more inhibition) in assay [6] of 20.8%. In assay [7], this molecule showed a parasite growth, % of control (lower = inhibition) of 26.1%. The molecule further yielded a growth, % of control in [8] of 20.1%. The cell viability, % of control (lower = more cytotoxic) in assay [9] turned out to be 21.6%. Besides, in assay [10], the viability (% of control) came to 12.9%. Besides, the Potency entry in assay [11], in [12] and in assay [13] was “inactive” each time.

As to `CC(C)(C)NC(=O)Nc1cccc(Nc2ncc(F)c(NC(C)(C)CO)n2)c1`, the parasite growth, % of DMSO control in assay [5] amounted to 5.44%. The molecule further returned a parasite growth remaining, % of DMSO control (lower = more inhibition) in assay [6] of 7.22%. For the same molecule, in assay [7], the parasite growth, % of control (lower = inhibition) came to 7.73%. Moreover, the cell viability, % of control (lower = more cytotoxic) in assay [9] is 235%. In [10], the viability (% of control) is 45.1%. Further, the Potency entry in [11] and in [12] was “inactive” throughout.

Regarding `CO[C@H]1C[C@@H]2CC[C@@H](C)[C@@](O)(O2)C(=O)C(=O)N2CCCC[C@@H]2C(=O)O[C@H]([C@H](C)C[C@@H]2CC[C@H](OCCO)[C@H](OC)C2)CC(=O)[C@H](C)C=C(C)[C@@H](O)[C@@H](OC)C(=O)[C@H](C)C[C@H](C)C=CC=CC=C1C`, the remaining parasite growth % (stronger effect = lower value) in assay [2] was -1.41%. In addition, in assay [3], the activity, percent of control was -0.639%. Also, the remaining proliferation (% of control), lower = more inhibition in [4] was -1.24%. Also, in [5], the parasite growth, % of DMSO control was determined as 4.95%. The molecule further had a parasite growth remaining, % of DMSO control (lower = more inhibition) in assay [6] of 7.69%. Besides, in [7], the parasite growth, % of control (lower = inhibition) is 8.53%. Moreover, in assay [9], the cell viability, % of control (lower = more cytotoxic) is 10.1%. Also, the viability (% of control) in [10] is 12.7%. Moreover, the Potency entry in assay [11] and in assay [12] was “inactive” each time.

The molecule `O=C(O)C(O)Cc1ccc(O)c(O)c1` (stereo unspecified) displayed a parasite growth, % of DMSO control in [5] of 102%. The same molecule had a parasite growth remaining, % of DMSO control (lower = more inhibition) in [6] of 79.5%. In addition, in assay [7], the parasite growth, % of control (lower = inhibition) stood at 65.6%. For the same molecule, the growth, % of control in assay [8] stood at 106%. Further, the cell viability, % of control (lower = more cytotoxic) in assay [9] is 94.8%. Besides, the viability (% of control) in [10] is 105%. Besides, the Potency result in assay [11] and in assay [12] was “inactive” in each case.

`Oc1ccc(C2CCN(c3ccnc4ccccc34)CC2)cc1O`: in assay [5], the parasite growth, % of DMSO control worked out at 6.17%. In assay [6], this molecule displayed a parasite growth remaining, % of DMSO control (lower = more inhibition) of 13.2%. Further, the parasite growth, % of control (lower = inhibition) in assay [7] came out at 11.6%. Besides, the cell viability, % of control (lower = more cytotoxic) in [9] was 31%. In [10], the viability (% of control) was 5.01%. The Potency entry in assay [11] and in [12] was “inactive” throughout.

On to `COC(=O)N[C@H](C(=O)N1CCC[C@@H]1c1ncc(-c2ccc(-c3ccc(-c4cnc([C@@H]5CCCN5C(=O)[C@@H](NC(=O)OC)C(C)C)[nH]4)cc3)cc2)[nH]1)C(C)C`, for which the parasite growth, % of DMSO control in [5] stood at 9.52%. This molecule also yielded a parasite growth remaining, % of DMSO control (lower = more inhibition) in [6] of 9.13%. The molecule also came in with a growth, % of control in [8] of 14.2%. Besides, the cell viability, % of control (lower = more cytotoxic) in assay [9] turned out to be 6.1%. For the same molecule, the viability (% of control) in assay [10] came to 28.7%. The Potency result in assay [11] and in assay [12] was “inactive” in each case. Besides, the Potency in assay [13] was 26.4 µM (active).

In the case of `CC1(C)S[C@H]2[C@H](NC(=O)[C@@H](N)c3ccc(O)cc3)C(=O)N2[C@@H]1C(=O)O`, the parasite growth, % of DMSO control in assay [5] was determined as 7.42%. For the same molecule, the parasite growth, % of control (lower = inhibition) in assay [7] was 8.21%. This molecule registered a growth, % of control in assay [8] of 6.54%. Besides, in [9], the cell viability, % of control (lower = more cytotoxic) came out at 125%. Further, the viability (% of control) in [10] came to 19.4%. Further, the Potency entry in assay [11], in assay [12] and in assay [13] was “inactive” in each case.

For `CCC(=O)NC[C@H](Cc1ccc(OCCc2nc(-c3ccccc3)oc2C)cc1)NC(C)=CC(=O)c1ccc(C(F)(F)F)cc1`, in [5], the parasite growth, % of DMSO control is 6.82%. The parasite growth remaining, % of DMSO control (lower = more inhibition) in assay [6] was determined as 7.84%. In assay [7], this molecule registered a parasite growth, % of control (lower = inhibition) of 21.5%. Also, in [8], the growth, % of control turned out to be 9.04%. For the same molecule, the cell viability, % of control (lower = more cytotoxic) in [9] is 96.4%. In addition, in assay [10], the viability (% of control) came to 5.56%. Besides, the Potency result in [11] and in assay [12] was “inactive” each time.
